Shown is part of a subset that was picked to be rich in hits.
Pf apPOL block – Pf-apPOL inhibitors, biochemical, fluorescence. Plasmodium falciparum apicoplast DNA polymerase (apPOL). Recombinant Pf-apPOL, molecular beacon fluorescence, 1.5 h. inhibition, % at 10 µM. actives 0.25% (n = 210,000). AID 1794808, 2022
mHTT CaM bind – mutant huntingtin-calmodulin interaction inhibitors – biochemical, AlphaScreen, primary screen. AlphaScreen His-mHTT/GST-CaM binding, luminescence. inhibition, % at 15 µM. actives 3.6% (n = 190,000). AID 1671202, 2021
Large screens that a line does not name were inactive. No stated cut-off is given here; in the data, active means inhibition above about 50%; inactive means the rest.

O=C1NC(=O)/C(=C\c2cccc(Oc3ccc([N+](=O)[O-])cc3[N+](=O)[O-])c2)S1	none
N#CC(=C(O)CCCN1C(=O)c2ccccc2C1=O)c1nc2ccccc2[nH]1	none
O=C(c1cnccn1)N1CCCC(c2nncn2Cc2ccccc2)C1 (centres undefined)	none
Cc1nc(-c2cccnc2)nc2c1CCC(=O)N2CCN(C)C	none
O=Cc1cc(OCc2ccccc2)ccc1O	mHTT CaM bind 76.4
COc1ccc(OC)c(C=C2SC(=S)N(C(C(=O)O)C(C)C)C2=O)c1 (centres undefined)	mHTT CaM bind 51
CCOC(=O)Oc1ccc2c(c1)C(C)=CC(C)(C)N2	none
COc1cccc(C(Nc2ccccn2)c2ccc3ccc(C)nc3c2O)c1OC (centres undefined)	mHTT CaM bind 69
CCc1nc(-c2ccc(C(=O)N3CCc4ccccc4C3)cc2)cs1	mHTT CaM bind 59.9
COc1cccc(-c2ccc3oc(C4CCCN4C(C)=O)nc3c2)c1 (centres undefined)	none
COc1cc(C2CC(=O)Nc3n[nH]c(C)c32)ccc1OCc1cccc(Cl)c1 (centres undefined)	mHTT CaM bind 56
N#C/C(=C\c1cccs1)c1nc(-c2cccc([N+](=O)[O-])c2)cs1	none
CCc1nc(SCC(=O)c2ccc(O)cc2O)n[nH]1	mHTT CaM bind 71
CC(C)CN1CCn2cc(C(=O)NCc3ccc4c(c3)OCO4)nc2C1	none
Cc1cccc(-c2cc(C3CCN(S(=O)(=O)c4ccccc4)CC3)[nH]n2)c1	none
CN(C)S(=O)(=O)Oc1cc2sc(=O)oc2cc1Cl	none
Cc1ccc(C2C3=C(CCCC3=O)N=C3c4ccccc4C(=O)C32)cc1 (centres undefined)	mHTT CaM bind 59
CC(C)(C)c1ccc(OCC(O)CN)cc1 (centres undefined)	none
COc1ccc(OC)c(N2CCN(Cc3ccc(F)cc3)C(C)C2=O)c1 (centres undefined)	mHTT CaM bind 74
CN(CC(=O)Nc1ccc(F)c(Cl)c1)S(=O)(=O)c1ccc2[nH]c3c(c2c1)CCCC3	mHTT CaM bind 66
Cc1c(Cl)cccc1-c1ccc(C(=O)Nc2ccccn2)o1	none
Cc1nc(-c2ccc(-c3noc(C=Cc4ccccc4)n3)cc2)cs1	none
O=C(Nc1c(Cc2ccccc2)nc2ccccn12)C(Cl)Cl	none
O=[N+]([O-])c1ccc(NCCCNS(=O)(=O)c2ccc(Cl)cc2)c(C(F)(F)F)c1	mHTT CaM bind 53.0
Cc1cc2c(c(=O)o1)C1(C(=O)Nc3ccc([N+](=O)[O-])cc31)C(C#N)=C(N)O2 (centres undefined)	none
CC1C(=O)N(c2ccc3c(c2)OCO3)CCN1Cc1ccccc1F (centres undefined)	none
Cc1cc2c(o1)-c1c(oc3ccccc13)CCC2(C)c1ccccc1 (centres undefined)	none
O=C(Nc1cccc(-c2nc3ccccc3[nH]2)c1)c1ccc(Br)o1	Pf apPOL block 102.4
CCc1ccc(S(=O)(=O)N2CCC(c3nc(CNC(C)=O)cs3)CC2)cc1	none
O=[N+]([O-])c1cc(CN2CCC(c3ccccc3)C2)c(O)c2ncccc12 (centres undefined)	mHTT CaM bind 100
COc1ccc(N2C(=O)CCC(C(=O)Nc3ccc(C)c(F)c3)C2c2ccc(F)cc2)cc1 (centres undefined)	none
CC1=NN(C(=O)c2cccc([N+](=O)[O-])c2)C(O)(c2ccc(Cl)cc2)C1 (centres undefined)	mHTT CaM bind 59.0
COc1ccc(/C=C2\Sc3ccccc3C2=O)cc1Br	none
Cc1ccc(NC(=O)C2CCN(c3nccnc3Oc3ccc(C)cc3)CC2)cc1	none
Cc1noc(C)c1S(=O)(=O)N1CCC(C(C)C(=O)NCCN2CCCCC2)CC1 (centres undefined)	none
COc1cc(Br)cc2c1OC(c1ccc3c(c1)OCO3)C([N+](=O)[O-])=C2 (centres undefined)	mHTT CaM bind 68
C=CCc1ccc(OCC(O)CN2CCN(c3ccccc3)CC2)c(OC)c1 (centres undefined)	none
Cc1ccc(C2C(C#N)=C(N)OC3=C2C(=O)CCC3)o1 (centres undefined)	none
CCOc1ccc(-c2[nH]nc3c2C(c2cn[nH]c2-c2ccc(F)cc2)C(C#N)=C(N)O3)cc1 (centres undefined)	none
CCN(CC)c1ccc(C2C(C(=O)Nc3ccccn3)=C(C)NC3=C2C(=O)CCC3)cc1 (centres undefined)	none
Cc1ccc(-c2ncc(NC(=O)c3cc(F)cc(F)c3)cn2)cc1	none
CCOc1ccc(N2COc3ccc(Br)cc3C2)cc1	mHTT CaM bind 84
O=C(NC1CCCCC1)N1CCN(c2ccc3nnc(-c4ccco4)n3n2)CC1	none
c1cc(-c2nc3ccccc3[nH]2)nc(-c2nc3ccccc3[nH]2)c1	mHTT CaM bind 78.2
CCn1cnc2cc(NCc3ccc(Cl)cc3)ccc21	none
O=C(NC(Nc1ccc([N+](=O)[O-])cc1)C(Cl)(Cl)Cl)c1cccc([N+](=O)[O-])c1 (centres undefined)	mHTT CaM bind 98
Cc1ccc(CNC(=O)Cn2cnc3c(-c4ccc(F)cc4)csc3c2=O)cc1	none
CC(=O)Nc1ccc(S(=O)(=O)Nc2ccccc2C(=O)NC2CCCCC2)cc1	none
Cc1[nH]nc2nc(SCC(=O)N3CCCC3)n(-c3cccc(Cl)c3)c(=N)c12	none
Cc1ccccc1C(=O)NC1CCc2[nH]c3ccc(Br)cc3c2C1 (centres undefined)	mHTT CaM bind 99.5
CN(C)C(=O)c1csc(N2CCN(c3cccc(Cl)c3)CC2)n1	mHTT CaM bind 52.9
